G9a inh: G9a (human) methyltransferase inhibition; G9a H3K9 monomethylation, AlphaScreen, 2 h; Potency, µM (highest dose often 102 µM), usual class: inhibitors; 350,000 tested, 8.8% active; AID 504332; note: nearly all actives have a fitted effect of over 75% in size
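Using a bead-based AlphaScreen, monomethylated H3K9 product from 2 h room-temperature reactions (G9a 20 nM, peptide 500 nM, SAM 20 uM) was detected with 0.5 ug/mL rabbit anti-H3K9me1 antibody.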
HP1b binding inh: HP1-beta chromodomain-methylated histone interaction inhibition; P83916; AlphaScreen HP1-beta / biotin-H3K9me3 peptide binding; Potency, µM (titrated, usually from 114 µM), actives largely listed as inhibitors; 390,000 tested, 0.56% active; note: nearly all actives have a fitted effect of over 70% in size
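Compound inhibition of the preformed complex between 50 nM HP1-beta and 50 nM biotinylated H3K9me3 peptide was read by AlphaScreen. Buffer was PBS pH 7.4 with 0.01% Tween-20. Incubations ran 30 min at room temperature, with 10 ug/mL donor/acceptor beads.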
L3MBTL1 inh: blocks human L3MBTL1; 230,000 tested, 0.66% active; AlphaScreen L3MBTL1–H3K9me1 peptide binding; Potency, µM (series often up to 57.1 µM), usual class: inhibitors; Q9Y468; note: nearly all actives have a fitted effect of over 60% in size
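Read-out is AlphaScreen signal from streptavidin donor and nickel chelate acceptor beads (10 ug/mL final each) bridging L3MBTL1 (50 nM) and biotinylated K9-monomethylated H3(1-15) peptide (75 nM), after 30 min compound exposure at room temperature.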
PI5P4K alpha inh: inhibitors of human PI5P4K alpha | PI5P4Kalpha enzyme, ADP-Glo luminescence, 60 min; stronger effect = lower value | max response, % | 330,000 tested, 1.2% active; active = max response of -50% or lower; inconclusive = between -30% and -50%; inactive = -30% or higher; note: value at the top dose of about 77 µM
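qHTS, 1536-well: enzyme/substrate mix, compound by pin tool, 5 microM ATP final; RT 60 min; ADP-Glo reagents 1 (45 min) then 2 (30 min); luminescence.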
JMJD2A Tudor: inhibitors of human JMJD2A Tudor domain; AlphaScreen JMJD2A-Tudor / H3K4me3 peptide binding; O75164; Potency, µM (top dose mostly 114 µM), usual class: inhibitors; 390,000 tested, 4.4% active; note: nearly all actives have a fitted effect of over 50% in size
Target sequence (O75164 whole entry, looked up, the tested form may be a part): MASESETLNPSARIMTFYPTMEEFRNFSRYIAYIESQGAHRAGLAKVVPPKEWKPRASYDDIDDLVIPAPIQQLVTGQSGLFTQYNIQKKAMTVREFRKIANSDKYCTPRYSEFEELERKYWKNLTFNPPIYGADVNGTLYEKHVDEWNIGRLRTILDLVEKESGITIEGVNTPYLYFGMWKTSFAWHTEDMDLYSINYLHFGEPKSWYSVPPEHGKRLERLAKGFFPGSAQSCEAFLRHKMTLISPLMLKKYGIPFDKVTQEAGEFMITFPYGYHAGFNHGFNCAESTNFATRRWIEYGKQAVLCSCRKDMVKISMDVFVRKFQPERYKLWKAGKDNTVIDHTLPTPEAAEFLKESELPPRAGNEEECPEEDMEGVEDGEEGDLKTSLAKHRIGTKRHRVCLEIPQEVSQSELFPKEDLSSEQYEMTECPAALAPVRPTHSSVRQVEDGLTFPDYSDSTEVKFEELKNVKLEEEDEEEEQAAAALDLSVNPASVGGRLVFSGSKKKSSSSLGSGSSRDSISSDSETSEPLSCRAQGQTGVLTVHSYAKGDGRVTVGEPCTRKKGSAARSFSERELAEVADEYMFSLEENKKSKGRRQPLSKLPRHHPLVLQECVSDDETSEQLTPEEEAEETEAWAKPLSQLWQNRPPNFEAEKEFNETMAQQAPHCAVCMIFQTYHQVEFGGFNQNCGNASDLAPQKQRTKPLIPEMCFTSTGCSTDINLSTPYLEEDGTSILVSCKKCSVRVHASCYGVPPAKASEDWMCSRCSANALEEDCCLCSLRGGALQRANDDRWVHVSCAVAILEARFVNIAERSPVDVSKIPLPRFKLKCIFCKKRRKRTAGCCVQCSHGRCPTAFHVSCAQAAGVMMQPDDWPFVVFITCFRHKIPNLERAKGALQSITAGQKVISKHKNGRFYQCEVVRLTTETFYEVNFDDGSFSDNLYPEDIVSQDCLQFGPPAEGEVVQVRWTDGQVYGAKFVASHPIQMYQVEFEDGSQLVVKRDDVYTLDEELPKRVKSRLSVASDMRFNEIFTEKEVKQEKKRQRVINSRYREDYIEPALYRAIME
BAZ2B block: blocks human BAZ2B | Potency, µM (titrated, usually from 114 µM), most hits filed as inhibitors | AlphaScreen BAZ2B-H3K14Ac peptide displacement | Q9UIF8 | AID 504333 | 360,000 tested, 4.4% active; note: nearly all actives have a fitted effect of over 60% in size
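BAZ2B 50 nM plus b-H3(5-23)K14Ac 50 nM, PBS pH 7.4/0.01% Tween-20, 30 min RT; compound added (max 110 uM), 30 min RT; streptavidin donor/Ni-chelate acceptor beads 10 ug/mL final, 20 min dark; AlphaScreen read.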
A number is an active result; n = inactive; u = inconclusive; x = no result given; ! = not confirmed by another sample; [ ] = remark or other dose. In the library only some 11% were active in any assay of this set; here they are far more common. Unless noted, calls come from the whole dose curve; as a rule, active = well fitted inhibition curve with a large enough effect; inconclusive = small, poorly fitted or top-dose-only effect; inactive = no such curve, though single readings can be large or run the other way.

SMILES | G9a inh | HP1b binding inh | L3MBTL1 inh | PI5P4K alpha inh | JMJD2A Tudor | BAZ2B block
Nc1cc(Cl)ccc1N1CCCCCC1 | 10µM | n | n | n | n | n
OC(CN1CCNCC1)Cn1ccc2ccccc21 (stereo not drawn) | n | x | n | x | x | u
CCn1c(SCC(=O)Nc2cccc(NC(C)=O)c2)nnc1-c1ccco1 | n | n | x | n | n | n
COc1cc2c(cc1OC)C(COc1ccc(C(C)C)cc1)N(C(=O)c1ccc(S(=O)(=O)N3CCCC3)cc1)CC2 (stereo not drawn) | n | n | x | x | n | n
COCCn1nnnc1CN1CCC(O)(c2cccc(C(F)(F)F)c2)CC1 | 79µM | n | n | x | n | n
CC(C)CC(=O)N1CCN(Cc2ccccc2Cl)CC1 | n[0.501 µM] | u | n[2.29 µM] | n | n | 50.1µM
O=C(c1cccc(F)c1)N1CCC2(CCCN(c3cccc(-c4ccccc4)c3)C2)CC1 | n[12.7 µM] | x | x | x | x | x
COc1cc(/C=N/NC2=NCCCCC2)ccc1O | 56µM | n | n | n | n | n
Nc1ccc(CCn2ccnc2)cc1 | n | n | x | n | 79.4µM | 44.7µM
Cc1ccc(S(=O)(=O)N2CCN(c3nc(-c4cccs4)nc4ccccc34)CC2)c(C)c1 | x | n | x | x | n | x
CCCCn1c(NCc2ccccc2NS(=O)(=O)c2ccc(C)cc2)nc2ccccc21 | n[12.7 µM] | n | n | n | n | n
CCn1c(SCCN2CCCCC2)nc2c1c(=O)n(C)c(=O)n2C | x | 70.8µM | x | n | n | x
O=C(CCC(=O)OCc1ccc(C(=O)Oc2ccc(Cl)cc2)cc1)Nc1ccccc1 | n | n | n | n | n | n
O=C(CCl)Nc1cc2[nH]c(=O)[nH]c2cc1Br | 50µM | n | n | n | n | n
C#C[C@]1(O)CC[C@@H]2[C@H]3CCC4=CC(=O)CC[C@H]4[C@H]3C(=C)C[C@@]21CC | n[12.7 µM] | x | x | x | x | x
COc1cc(/C=C(\C#N)c2nc3c(s2)CCCC3)ccc1O | u | x | x | x | x | 56.2µM
Cc1ccc(C(C)C)c(OCC(=O)Nc2c(C(=O)c3ccc(F)cc3)oc3ccccc23)c1 | n | n | x | x | n | n
O=C(O)/C=C/c1cnc[nH]1 | 12.6µM! | n | n | n | n | n
COc1ccc(-c2oc3ncn4nc(COc5ccccc5C)nc4c3c2-c2ccc(OC)cc2)cc1 | n | n | x | x | n | n
CCN(CC)CCOc1nc(C)nc2c1oc1ccccc12 | 50µM | n | n | n | u | u
O=C(O)c1ccccc1SC1=NS(=O)(=O)c2ccccc21 | x | x | x | x | n | x
NC(=O)NC(=O)CSc1nc(C2CCCCC2)n(-c2ccccc2)n1 | n | n | n | n | n | n
CC(C)Cc1cc(C(=O)O)n[nH]1 | n[12.7 µM] | n | x | n | 25.1µM | 50.1µM
Oc1ccc(N=Nc2ccccc2)o1 | 39.8µM | n | x | n | n | n
O=C(CS(=O)(=O)c1cn(CC(=O)N2CCCC2)c2ccccc12)Nc1ccccc1 | n | n | x | n | n | n
SMILES | G9a inh | HP1b binding inh | L3MBTL1 inh | PI5P4K alpha inh | JMJD2A Tudor | BAZ2B block
NC(N)=N/N=C/c1ccc(OCc2ccccc2)c(OCc2ccccc2)c1 | u | u | x | n | u | 40µM
O=C(c1ccc(-c2ccc([N+](=O)[O-])cc2)o1)N1CCCCC1 | u | n | n | n | u | u
COc1ccc(NC(=O)CSc2nc(-c3cc(OC)c(OC)c(OC)c3)[nH]c2-c2ccc(F)cc2)cc1 | u | n | x | x | u | u
CC(=O)OCC1=C(C(=O)O)N2C(=O)C(NC(=O)Cn3nc(C(F)F)c(Cl)c3C)C2SC1 (stereo not drawn) | 50µM | n | x | n | n | n
O=C1OC(/C(=C\Nc2ccc(F)cc2F)[N+](=O)[O-])c2ccccc21 (stereo not drawn) | 45µM | n | x | u | n | n
COc1cc(/C=N/NC(N)=O)cc([N+](=O)[O-])c1O | u | n | n | -56 | n | u
CCc1ccc(NS(=O)(=O)c2ccc3[nH]cc(C(=O)N(C)Cc4ccco4)c(=O)c3c2)cc1 | 89µM | n | n | x | n | u
Cc1snc(SCC(=O)c2ccc(F)cc2)c1C#N | n | n | n | n | n[11.4 µM] | n
CCc1ccc(NC(=O)Nc2ccccc2OCc2cc(=O)n3ccccc3n2)cc1 | n | n | x | x | n | n

Assay outcomes deposited in PubChem BioAssay by National Center for Advancing Translational Sciences (NCATS).
